# Bioassay records from PubChem.
# TDP1 inh – blocks human tyrosyl-DNA phosphodiesterase 1 | Q9NUW8 | recombinant TDP1, AlphaScreen DNA substrate cleavage | Potency, µM (top dose mostly 130 µM), without a hit: at the top dose activity change, negative = inhibition, hits mostly inhibitors | actives 0.28% (n = 350,000); also: nearly all actives have a fitted effect of over 40% in size
#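 Here, a 5' biotin and 3' phosphotyrosine-FITC DNA oligonucleotide reports Tdp1 activity: intact substrate bridges AlphaScreen beads, while cleavage leaves a 3' phosphate and drops signal. All incubations at room temperature.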
# PLK1 PBD block – PLK1 (human) polo-box domain binding inhibition. Potency, µM, for the others: max response, negative = inhibition, actives largely listed as inhibitors. actives 2.8% (n = 360,000). P53350. Plk1 PBD binding of FITC phosphopeptide, fluorescence polarization; also: series mostly up to about 57 µM; nearly all actives have a fitted effect of over 65% in size
# KAT2A inh – blocks human GCN5L2 histone acetyltransferase | Q92830 | GCN5L2 HAT assay, ThioGlo1 CoA-SH fluorescence | Potency, µM (highest dose often 58.9 µM), for inactives: at the top dose activity change, negative = inhibition, usual class: inhibitors | actives 0.21% (n = 390,000)
#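 ThioGlo1-coupled HAT assay: 20nM GCN5L2, 70uM acetyl-CoA, 75uM H3(1-25) peptide, pH 7.5. Fluorescence read at 340/540nm at start and after 20 min at room temperature.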
# DT40 TDP1 CPT – DT40-hTDP1 cell growth loss with CPT; chicken DT40 Tdp1-/-;hTDP1 cells + 20 nM CPT, ATP luminescence, 48 h; Potency, µM (highest dose often 46.2 µM), for inactives: at the highest dose activity change, negative = growth inhibition, actives largely listed as inhibitors; actives 12% (n = 420,000); AID 686979; also: nearly all actives have a fitted effect of over 55% in size
#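 Chicken DT40 Tdp1-/- cells stably complemented with human TDP1 were seeded at 400 cells/well in medium containing 20 nM camptothecin, exposed to pin-transferred compounds, and grown at 37 °C for at least 48 hr. Viability was read as ATP luminescence.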
# TDP1 cell noCPT – qHTS for Inhibitors of human tyrosyl-DNA phosphodiesterase 1 (TDP1): qHTS in cells in absence of CPT; DT40 Tdp1-/- hTDP1 cells, no CPT, ATP luminescence, 48 h; Potency, µM (titrated, usually from 46.2 µM), inactives show top-dose activity change, negative = growth inhibition, hits mostly inhibitors; actives 15% (n = 420,000); also: nearly all actives have a fitted effect of over 55% in size
#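 Chicken DT40 Tdp1-/- cells complemented with human TDP1, screened without camptothecin (DMSO vehicle only), 400 cells/well. Compounds pin-transferred, cells incubated at 37 °C for at least 48 hr. Growth read as ATP-dependent luminescence (CellTiter-Glo, 30 min at RT).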
# VDR inh – blocks the human vitamin D receptor | VDR-SRC2-3 peptide fluorescence polarization, 2 h | Potency, µM, inactives show max response, negative = inhibition, usual class: inhibitors | actives 0.93% (n = 400,000) | AID 504847
#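 Reagent solutions, kept cold and dark, are dispensed first; compounds are then pinned in at 23 nl, plates briefly spun, and incubated 2 h at ambient temperature. Inhibition of VDR–SRC2-3 peptide binding is read by fluorescence polarization.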
# An asterisk follows results filed as active; ? = inconclusive; . = no result given; [ ] = remark or other dose. Sampled rows, rich in hits. Any-hit rate of the full collection: about 18%. Calls follow the shape of the dose curve; as a rule, active = well fitted curve in the direction sought with a large enough effect; inconclusive = small, poorly fitted or top-dose-only effect, or another doubt; inactive = no such curve, though single readings can be large; an effect the other way counts as inactive or inconclusive. % is scaled to controls: 0 for no effect and ±100 for the full control effect; potency is read from the fitted curve at half-maximal effect.
SMILES,TDP1 inh,PLK1 PBD block,KAT2A inh,DT40 TDP1 CPT,TDP1 cell noCPT,VDR inh
CC(C)(C)c1nn(-c2ccccc2)c2[nH]c(=O)c(CNCc3ccco3)cc12,5%,-21%,6%,21µM*,23µM*,14%
CCC(C(=O)Nc1ccc(C(=O)OC)cc1)n1nc(-c2ccc(C)cc2)c2c(c1=O)CCCC2 (stereo unspecified),5%,.,5%,?,?,1%
Cc1ccc2cccc(NS(=O)(=O)c3ccccc3)c2n1,2%,1%,-32%,?,21µM*,-10%
COc1ccc(-c2csc(C(C)(NC(C)=O)c3ccccc3)n2)cc1 (stereo unspecified),.,-4%,.,?,16µM*,.
c1ccc2cc(OCCOCCOc3ccc4ccccc4c3)ccc2c1,?,1%,-2%,7%,-5%,10%
CCCCn1nnnc1C(c1cccc2ccccc12)N1CCN(C/C=C/c2ccccc2)CC1 (stereo unspecified),.,-3%,.,?,21µM*,.
Cc1ccc2c(c1)C(=O)OC(C(=O)Nc1ccccc1C(=O)O)C2 (stereo unspecified),5%,.,-5%,-9%,-18%,17%
CCCN(CCC)CC(O)Cn1cc(/C=C/C(=O)c2ccc(OC)cc2)c2ccccc21 (stereo unspecified),0%,.,-15%,?,5.2µM*,-5%
O=C(NC1CCCCC1)C(c1cccnc1)N(C(=O)CCl)c1ccccc1Cl (stereo unspecified),4%,-7%,0%,?,?,-6%
Nc1ccc(C2=Nc3cccc4cccc(c34)N2)cc1,-6%,-18%,-11%,-6%,?,-19%
O=S(=O)(Nc1nc2ccccc2nc1Nc1cccc(S(=O)(=O)N2CCCCC2)c1)c1ccccc1,5%,?,?,6.5µM*,5.8µM*,5%
COc1ccc(C)cc1Nc1cc(C)nc(C)n1,6%,.,0%,-27%,?,11%
COc1cccc(CN2CCc3nc(Nc4ccc5c(c4)OCCO5)ncc3C2)c1OC,11%,.,-9%,21µM*,8.2µM*,9%
CCOC(=O)C1CCN(C(=O)c2ccc(NC(=O)c3nsc4ccccc34)cc2)CC1,5%,.,-8%,21µM*,?,-12%
CN(CCc1ccccc1)C(c1ccnc2ccccc12)c1nnnn1-c1ccc2c(c1)OCCO2 (stereo unspecified),.,5%,.,?,16µM*,.
Cc1cc(-c2ccc(C)c(S(=O)(=O)N3CCC(C)CC3)c2)on1,3%,.,32%,?,?,10%
Cc1ccc(N2CC(c3nnc(NC(=O)c4ccco4)s3)CC2=O)cc1Cl (stereo unspecified),7%,.,-3%,-3%,?,1%
Cc1ccc(C(=O)N/C(=C\c2ccc(Cl)cc2)C(=O)NCCN2CCOCC2)cc1,.,4%,-10%,3%,1%,-9%
CCCN1CCN(C(=O)C2CCN(S(=O)(=O)c3c(C)noc3/C=C/c3ccc(C)cc3)CC2)CC1,8%,0%,-17%,21µM*,21µM*,-9%
C=CCc1cccc2cc(C(=O)Nc3ccc(S(=O)(=O)Nc4nnc(CC)s4)cc3)c(=O)oc12,50µM*,21µM*,27%,-13%,-22%,-17%
COc1ccc(-c2csc(NC(=S)NC(=O)c3ccccc3)n2)cc1Br,.,-3%,-13%,-17%,?,6%
O=C(c1cccc(Cl)c1)N1CCC(=O)N([C@H](COCc2cccc(Cl)c2)Cc2ccccc2)CC1,6%,-8%,?,?,23µM*,-25%
CCCOc1ccc(C2C(=O)N(C3CCCCCC3)CC(=O)N2CCC)cc1OC (stereo unspecified),8%,.,2%,23µM*,?,5%
O=C(CSc1nccn1-c1ccc(Cl)cc1)N1CCCc2ccccc21,1%,-4%,11%,?,15µM*,1%
CC1Cc2nc(SCC(=O)Nc3ccc4c(c3)OCCO4)n(C)c(=O)c2S1 (stereo unspecified),6%,-17%,?,?,?,8%
SMILES,TDP1 inh,PLK1 PBD block,KAT2A inh,DT40 TDP1 CPT,TDP1 cell noCPT,VDR inh
COc1ccc(S(=O)(=O)Nc2ccc3c(c2)C(=O)N([C@H](C)CO)C[C@H](C)[C@@H](CN(C)C(=O)Nc2ccc(F)cc2)OCCCC[C@H](C)O3)cc1,.,-10%,.,?,23µM*,.
CCN(CC(=O)NCc1cccs1)C(=O)c1cccc(Cl)c1,-3%,-20%,-2%,-13%,1%,17%
COC(=O)CC(NS(=O)(=O)c1cccs1)c1ccc2c(c1)OCO2 (stereo unspecified),2%,-5%,-3%,-5%,18%,25%
O=C(Cn1nnc2ccccc21)c1ccc(Cl)cc1,-5%,-16%,-3%,2%,-23%,-7%
Cc1cc(SCC(=O)NCC(c2cccs2)N2CCOCC2)c(C)cc1Br (stereo unspecified),.,-19%,-9%,?,18µM*,-11%
O=C1NC[C@H](Cc2ccc(O)cc2)N(C[C@@H]2CCCN2C[C@H](Cc2ccccc2)N2C[C@H](Cc3ccc(O)cc3)N(CCc3ccccc3)C(=O)C2=O)C1=O,.,-13%,.,?,18µM*,.
Clc1ccc(Cn2c3c(c4ccccc42)CCc2cc4ccccc4nc2-3)cc1,-14%,.,.,0%,-7%,-24%
ONC(=Nc1ccccc1Cl)c1c(F)cccc1F,.,-14%,.,?,?,-23%
C=CCn1c(N)c(C(=O)OC(C)(C)C)c2nc3ccccc3nc21,4%,2%,-8%,21µM*,12µM*,?
CCn1cc(C(=O)Nc2ccccc2C(=O)OC)c(=O)c2ccc(C)nc21,3%,.,-4%,.,.,.
N#Cc1ccccc1Cn1c(=O)n(CCCC(=O)NCc2ccccc2Cl)c(=O)c2ccccc21,0%,.,-11%,?,?,-6%
CC(=O)Nc1cccc(-c2cc(NC=O)c3ncc(-c4ccc(C(C)=O)cc4)n3c2)c1,.,-8%,.,?,16µM*,.
Cn1c(-c2ccccc2[N+](=O)[O-])[n+](C)c2ccccc21,5%,3%,0%,13µM*,5.8µM*,12%
COc1c(OC(C)=O)ccc(/C=C/c2ccc3cccc(OCc4ccccc4)c3n2)c1[N+](=O)[O-],8%,1%,-6%,15µM*,15µM*,-8%
Cc1cc(O)ccc1N=Cc1c(C(F)(F)F)[nH][nH]c1=O,2%,-22%,-7%,23µM*,10µM*,-1%
Cc1cc2c(c(C)c1Cl)C(c1ccc3c(c1)OCO3)CC(O)(c1ccccc1)O2 (stereo unspecified),5%,.,.,.,.,-11%
Cc1ccc(NC(=O)C2CCCN(S(=O)(=O)c3c(C)n[nH]c3C)C2)c(C)c1 (stereo unspecified),-7%,.,-6%,6%,-21%,?
